# The supplement of paper PMC12067093, “Discovery and optimisation of a covalent ligand for TRIM25 and its application to targeted protein ubiquitination” (Chemical Science, 2025)
# Targets with the largest changes are over-represented here; the source holds about 21,000 in all.
# Compound: Cc1cc(ccc1-c1ccccc1)C(=O)N1CCCN(CC1)C(=O)CCl [compound 10]
# Test: probe-labelled cysteine peptide fold change vs DMSO (competition) (log2 fold change); higher = less target engagement (more negative = stronger competition)
# Settings: THP-1, incubation time: 4 h
# 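Further: competitive profiling in live THP-1 cells: cysteine peptides tagged with an iodoacetamide desthiobiotin (IA-DTB) probe, intensity after compound treatment relative to DMSO-treated cells.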
# UniProt O43665, sequence (O43665 whole entry, looked up): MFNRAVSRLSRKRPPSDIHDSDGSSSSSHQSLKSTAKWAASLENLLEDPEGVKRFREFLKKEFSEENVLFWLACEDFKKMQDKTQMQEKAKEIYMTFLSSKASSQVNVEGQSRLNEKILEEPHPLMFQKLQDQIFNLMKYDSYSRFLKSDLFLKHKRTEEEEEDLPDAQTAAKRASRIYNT
# UniProt O14966, sequence (O14966 whole entry, looked up): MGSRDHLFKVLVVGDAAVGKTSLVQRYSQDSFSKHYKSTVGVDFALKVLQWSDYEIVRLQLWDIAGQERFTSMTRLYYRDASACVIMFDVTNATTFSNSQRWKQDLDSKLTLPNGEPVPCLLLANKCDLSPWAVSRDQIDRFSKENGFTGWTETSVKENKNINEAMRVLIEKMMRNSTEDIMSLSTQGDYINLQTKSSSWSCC
# UniProt Q14671, sequence (Q14671 whole entry, looked up): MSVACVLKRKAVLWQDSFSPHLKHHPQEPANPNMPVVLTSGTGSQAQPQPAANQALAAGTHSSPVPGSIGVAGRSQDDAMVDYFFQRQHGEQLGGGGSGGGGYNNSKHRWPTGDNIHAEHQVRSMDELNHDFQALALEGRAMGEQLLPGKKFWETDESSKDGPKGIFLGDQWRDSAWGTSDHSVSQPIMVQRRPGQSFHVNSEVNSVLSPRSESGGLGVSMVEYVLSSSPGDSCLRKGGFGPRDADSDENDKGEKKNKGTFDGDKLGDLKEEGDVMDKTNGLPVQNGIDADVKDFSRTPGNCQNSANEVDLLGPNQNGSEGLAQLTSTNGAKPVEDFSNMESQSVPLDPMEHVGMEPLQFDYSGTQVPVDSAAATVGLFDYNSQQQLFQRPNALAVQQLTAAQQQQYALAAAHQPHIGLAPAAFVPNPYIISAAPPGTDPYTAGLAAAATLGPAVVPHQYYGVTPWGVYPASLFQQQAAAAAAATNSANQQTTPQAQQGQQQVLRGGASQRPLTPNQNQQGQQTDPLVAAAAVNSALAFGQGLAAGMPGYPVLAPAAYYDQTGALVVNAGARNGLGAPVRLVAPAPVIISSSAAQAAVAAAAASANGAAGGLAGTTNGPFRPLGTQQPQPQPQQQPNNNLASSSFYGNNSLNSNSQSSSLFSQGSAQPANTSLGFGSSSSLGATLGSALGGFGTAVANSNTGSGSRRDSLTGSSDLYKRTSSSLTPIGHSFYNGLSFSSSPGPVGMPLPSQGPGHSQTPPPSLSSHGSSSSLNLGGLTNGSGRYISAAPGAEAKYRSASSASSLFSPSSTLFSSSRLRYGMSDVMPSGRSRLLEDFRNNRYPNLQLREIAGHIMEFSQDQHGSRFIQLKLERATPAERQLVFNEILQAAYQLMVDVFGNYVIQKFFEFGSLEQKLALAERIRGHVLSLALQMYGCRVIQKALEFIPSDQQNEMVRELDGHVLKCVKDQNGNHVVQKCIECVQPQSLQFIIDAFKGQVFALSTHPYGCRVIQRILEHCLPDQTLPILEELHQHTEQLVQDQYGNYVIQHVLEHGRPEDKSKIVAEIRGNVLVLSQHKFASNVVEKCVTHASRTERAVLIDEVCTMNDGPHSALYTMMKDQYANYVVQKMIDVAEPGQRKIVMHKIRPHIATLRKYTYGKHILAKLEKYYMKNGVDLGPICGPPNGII
# UniProt P62191, sequence (P62191 whole entry, looked up): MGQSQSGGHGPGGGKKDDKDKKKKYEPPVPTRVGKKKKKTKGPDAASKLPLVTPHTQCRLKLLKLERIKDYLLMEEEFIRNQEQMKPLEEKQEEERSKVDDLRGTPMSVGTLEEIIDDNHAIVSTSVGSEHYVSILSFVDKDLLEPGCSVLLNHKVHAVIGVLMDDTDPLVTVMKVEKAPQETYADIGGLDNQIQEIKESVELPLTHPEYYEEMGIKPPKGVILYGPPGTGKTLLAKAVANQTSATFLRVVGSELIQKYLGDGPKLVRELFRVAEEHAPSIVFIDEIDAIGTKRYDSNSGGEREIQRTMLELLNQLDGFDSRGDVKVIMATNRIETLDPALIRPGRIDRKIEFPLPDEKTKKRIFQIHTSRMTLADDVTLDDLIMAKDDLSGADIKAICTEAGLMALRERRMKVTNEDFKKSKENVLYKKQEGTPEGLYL
# UniProt Q6JBY9, sequence (Q6JBY9 whole entry): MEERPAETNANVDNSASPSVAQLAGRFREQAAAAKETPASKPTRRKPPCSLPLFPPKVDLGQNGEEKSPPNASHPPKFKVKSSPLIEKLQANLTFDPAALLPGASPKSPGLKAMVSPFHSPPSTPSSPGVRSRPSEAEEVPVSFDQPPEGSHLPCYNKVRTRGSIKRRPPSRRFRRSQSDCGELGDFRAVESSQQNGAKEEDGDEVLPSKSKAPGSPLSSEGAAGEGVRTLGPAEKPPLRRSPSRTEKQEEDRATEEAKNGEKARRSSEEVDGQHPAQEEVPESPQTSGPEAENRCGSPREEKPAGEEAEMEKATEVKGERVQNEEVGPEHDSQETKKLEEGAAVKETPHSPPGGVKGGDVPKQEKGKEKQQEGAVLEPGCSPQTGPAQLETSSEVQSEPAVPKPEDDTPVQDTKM
# UniProt Q9UJ41, sequence (Q9UJ41 whole entry, looked up): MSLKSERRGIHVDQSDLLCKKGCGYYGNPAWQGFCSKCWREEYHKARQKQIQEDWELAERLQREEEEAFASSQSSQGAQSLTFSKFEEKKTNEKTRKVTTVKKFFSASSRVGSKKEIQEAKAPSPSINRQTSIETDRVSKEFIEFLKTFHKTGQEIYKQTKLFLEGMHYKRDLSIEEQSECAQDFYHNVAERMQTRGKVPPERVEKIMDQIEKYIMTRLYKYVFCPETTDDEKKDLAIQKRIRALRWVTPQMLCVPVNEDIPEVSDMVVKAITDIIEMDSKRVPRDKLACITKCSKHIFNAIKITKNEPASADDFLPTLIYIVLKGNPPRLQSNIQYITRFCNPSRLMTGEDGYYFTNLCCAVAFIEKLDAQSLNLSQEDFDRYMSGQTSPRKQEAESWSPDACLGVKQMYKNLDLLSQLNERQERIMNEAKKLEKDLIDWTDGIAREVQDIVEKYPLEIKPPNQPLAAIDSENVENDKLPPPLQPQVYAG
# UniProt Q8TDY2, sequence (Q8TDY2 whole entry, looked up): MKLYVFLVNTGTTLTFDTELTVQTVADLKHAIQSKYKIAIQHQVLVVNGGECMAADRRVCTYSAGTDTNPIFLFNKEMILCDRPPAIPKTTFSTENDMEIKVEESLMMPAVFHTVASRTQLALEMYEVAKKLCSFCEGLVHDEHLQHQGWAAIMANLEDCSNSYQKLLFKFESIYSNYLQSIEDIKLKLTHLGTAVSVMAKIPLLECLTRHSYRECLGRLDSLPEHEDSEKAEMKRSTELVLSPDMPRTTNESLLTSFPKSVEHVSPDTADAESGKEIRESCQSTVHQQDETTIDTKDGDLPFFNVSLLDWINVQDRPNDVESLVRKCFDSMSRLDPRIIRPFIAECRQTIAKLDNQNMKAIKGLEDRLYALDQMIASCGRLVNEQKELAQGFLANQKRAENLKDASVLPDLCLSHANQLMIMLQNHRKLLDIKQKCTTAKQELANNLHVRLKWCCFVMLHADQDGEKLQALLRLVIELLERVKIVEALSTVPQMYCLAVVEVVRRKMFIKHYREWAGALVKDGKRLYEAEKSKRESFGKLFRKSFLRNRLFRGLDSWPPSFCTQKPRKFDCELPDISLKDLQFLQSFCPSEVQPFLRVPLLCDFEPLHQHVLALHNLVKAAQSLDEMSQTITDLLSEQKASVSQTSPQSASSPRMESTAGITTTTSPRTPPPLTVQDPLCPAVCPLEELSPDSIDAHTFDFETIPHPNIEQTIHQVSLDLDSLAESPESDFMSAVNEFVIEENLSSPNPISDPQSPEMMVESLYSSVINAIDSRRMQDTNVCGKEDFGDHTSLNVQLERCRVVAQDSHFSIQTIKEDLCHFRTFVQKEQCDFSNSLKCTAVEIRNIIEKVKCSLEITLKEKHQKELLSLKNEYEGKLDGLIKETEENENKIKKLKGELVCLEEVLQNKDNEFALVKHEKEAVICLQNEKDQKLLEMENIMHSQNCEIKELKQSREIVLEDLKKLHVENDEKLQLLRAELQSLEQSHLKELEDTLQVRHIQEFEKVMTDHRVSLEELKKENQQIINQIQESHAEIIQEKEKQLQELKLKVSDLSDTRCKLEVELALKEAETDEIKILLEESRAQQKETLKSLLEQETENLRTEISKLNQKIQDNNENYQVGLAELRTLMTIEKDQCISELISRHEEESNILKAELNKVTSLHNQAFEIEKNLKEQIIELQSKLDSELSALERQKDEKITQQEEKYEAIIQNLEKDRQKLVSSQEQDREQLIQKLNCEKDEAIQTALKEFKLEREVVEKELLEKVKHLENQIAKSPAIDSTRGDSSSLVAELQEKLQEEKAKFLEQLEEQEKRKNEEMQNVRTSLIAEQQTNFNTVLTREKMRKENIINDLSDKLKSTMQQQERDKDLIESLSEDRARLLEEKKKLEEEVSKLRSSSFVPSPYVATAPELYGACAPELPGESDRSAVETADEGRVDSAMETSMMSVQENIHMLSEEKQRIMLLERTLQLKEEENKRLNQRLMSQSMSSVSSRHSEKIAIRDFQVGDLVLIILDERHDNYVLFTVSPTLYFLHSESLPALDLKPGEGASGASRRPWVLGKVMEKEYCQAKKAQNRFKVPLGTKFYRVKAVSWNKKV
# UniProt P61026, sequence (P61026 whole entry, looked up): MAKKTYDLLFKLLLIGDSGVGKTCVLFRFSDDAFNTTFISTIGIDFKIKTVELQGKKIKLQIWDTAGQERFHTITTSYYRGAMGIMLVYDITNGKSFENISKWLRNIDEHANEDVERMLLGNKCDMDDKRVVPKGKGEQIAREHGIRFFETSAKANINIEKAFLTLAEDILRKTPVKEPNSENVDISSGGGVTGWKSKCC
# UniProt O60930, sequence (O60930 whole entry): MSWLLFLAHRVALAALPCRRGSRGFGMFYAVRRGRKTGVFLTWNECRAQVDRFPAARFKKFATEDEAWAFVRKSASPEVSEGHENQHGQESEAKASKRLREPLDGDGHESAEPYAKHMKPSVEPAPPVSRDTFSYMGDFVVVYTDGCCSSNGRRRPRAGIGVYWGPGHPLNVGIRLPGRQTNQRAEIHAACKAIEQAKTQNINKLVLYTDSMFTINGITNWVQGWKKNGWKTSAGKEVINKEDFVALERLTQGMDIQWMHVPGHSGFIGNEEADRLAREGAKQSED
Target,probe-labelled cysteine peptide fold change (10 µM),probe-labelled cysteine peptide fold change (50 µM)
RARS_P54136_34_NCGCLGASPNLEQLQEENLK (UniProt P54136),-0.247,-1.27
PSMC1_P62191_58_LPLVTPHTQCR (UniProt P62191),-0.0192,0.104
RABEPK_Q7Z6M1_36_VGHSCSYLPPVGNAK (UniProt Q7Z6M1),-0.218,-0.0672
RANGAP1_P46060_169_ILAAALTECHRK (UniProt P46060),-0.159,-0.379
RABGEF1_Q9UJ41_359_DLSIEEQSECAQDFYHNVAER (UniProt Q9UJ41),-0.389,-0.123
PRMT1_Q99873_103_DKVVLDVGSGTGILCMFAAK (UniProt Q99873),-0.168,-0.709
RGS10_O43665_66_EFSEENVLFWLACEDFK (UniProt O43665),0.332,0.101
PRKDC_P78527_373_GYGLFAGPCK (UniProt P78527),-0.037,0.131
RAD54L2_Q9Y4B4_1143_MAASGSQGPSCESTSNGR (UniProt Q9Y4B4),-0.204,-0.485
PRKDC_P78527_1742_FNNYVDCMK (UniProt P78527),0.239,-0.0715
PTPN1_P18031_344_EETQEDKDCPIKEEK (UniProt P18031),-0.593,-1.57
PSME4_Q14997_637_CCPEESLK (UniProt Q14997),-0.0784,-0.446
RANBP2_P49792_2982_VCANHVITK (UniProt P49792),0.0357,0.111
RNF114_Q9Y508_160_NFDQEGLVEHCK (UniProt Q9Y508),0.0873,0.126
RAB10_P61026_124_CDMDDK (UniProt P61026),-0.104,0.0844
PTPMT1_Q8WUK0_127+132_YQSLGQCVYVHCK (UniProt Q8WUK0),0.0587,-0.0194
PRKDC_P78527_1364_DLCNTHLMR (UniProt P78527),-0.0526,-0.0393
RB1CC1_Q8TDY2_603_VPLLCDFEPLHQHVLALHNLVK (UniProt Q8TDY2),-0.156,-1.09
RBM28_Q9NW13_97_NENSECPK (UniProt Q9NW13),-0.0194,0.16
RAB29_O14966_127_CDLSPWAVSR (UniProt O14966),-0.0495,0.0455
RECQL4_O94761_814_DGQPAHCHLFLQPQGEDLR (UniProt O94761),-0.0251,-0.0847

Target,probe-labelled cysteine peptide fold change (10 µM),probe-labelled cysteine peptide fold change (50 µM)
RAI14_Q9P0K7_139_TALHYAAAQGCLQAVQILCEHK (UniProt Q9P0K7),0.0635,-0.0217
PSMD11_O00231_202_TTANAIYCPPK (UniProt O00231),0.077,0.248
QARS_P47897_665_GPSGCVESLEVTCR (UniProt P47897),-0.11,0.446
RHOT2_Q8IXI1_185_QLRPACAQALTR (UniProt Q8IXI1),-0.151,0.0492
PRKCSH_P14314_39_GVSLTNHHFYDESKPFTCLDGSATIPFDQVNDDYCDCK (UniProt P14314),-0.151,-1.07
PRPF4_O43172_441_RCVYTIPAHQNLVTGVK (UniProt O43172),-0.0522,-0.2
PTPN12_Q05209_164_ISCEDEQAR (UniProt Q05209),0.159,0.15
PRKDC_P78527_1335_CTVVVR (UniProt P78527),0.00715,0.101
PRMT9_Q6P2P2_290_GESANCEK (UniProt Q6P2P2),-0.112,-0.0837
RCSD1_Q6JBY9_181_RSQSDCGELGDFR (UniProt Q6JBY9),-0.852,-1.19
RFC3_P40938_32_NLVQCGDFPHLLVYGPSGAGK (UniProt P40938),-0.122,0.124
PUM1_Q14671_980_CIECVQPQSLQFIIDAFK (UniProt Q14671),0.213,-0.0133
RNASEH1_O60930_191_AEIHAACK (UniProt O60930),-0.0799,-0.155
RHOC_P08134_16_KLVIVGDGACGK<|>RHOA_P61586_16_KLVIVGDGACGK (UniProt P61586+P08134),-0.0365,-0.193
RAD50_Q92878_133_CAEIDREMISSLGVSK (UniProt Q92878),-0.195,-0.429
REEP5_Q00765_18_NCMTDLLAK (UniProt Q00765),-0.872,-1.97
RBM34_P42696_196_TVFVGNLPVTCNK (UniProt P42696),0.0157,-0.186
PRKCD_Q05655_127_VLMSVQYFLEDVDCK (UniProt Q05655),-0.226,-0.31
PXN_P49023_505_ECFTPFVNGSFFEHDGQPYCEVHYHER (UniProt P49023),0.192,0.386
RGPD3_A6NKT7_537_SWWDAVCTLIHR<|>RGPD8_O14715_537_SWWDAVCTLIHR<|>RGPD1_P0DJD0_528_SWWDAVCTLIHR<|>RGPD2_P0DJD1_536_SWWDAVCTLIHR<|>RANBP2_P49792_536_SWWDAVCTLIHR<|>RGPD4_Q7Z3J3_537_SWWDAVCTLIHR<|>RGPD6_Q99666_537_SWWDAVCTLIHR (UniProt Q7Z3J3+P49792+P0DJD1+Q99666+P0DJD0+O14715+A6NKT7),-0.451,-0.14
